Source: PubChem BioAssay (National Center for Advancing Translational Sciences (NCATS))
KB-3-1 cytotox – qHTS assay for MDR1-selective chemotherapeutics: Primary screen using the parental adenocarcinoma cell KB-3-1 | Potency, µM (highest dose often 46.1 µM), hits mostly cytotoxic | KB-3-1 viability, CellTiter-Glo ATP luminescence, 72 h | 1.4% of 400,000 active; further: nearly all actives have a fitted effect of over 60% in size
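Screening of KB-3-1 cells (DMEM, 10% FBS, phenol-red free) ran from lowest to highest compound concentration; after 72 h at 37 °C viability was read luminescently and curves fitted.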
HT1080 IDH1KD tx – qHTS for induction of synthetic lethality in tumor cells producing 2HG: qHTS for the HT-1080-IDH1KD cell line | HT-1080 IDH1 knockdown viability, ATP luminescence, 48 h | Potency, µM (highest dose often 46.1 µM), most hits filed as cytotoxic | 2% of 360,000 active | AID 686971, 2013
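HT-1080-IDH1KD cells (IDH1 knocked down), 750/well in RPMI with 5% FBS, treated with compound 48 h at 37 degrees C. Viability by CellTiter-Glo luminescence, normalised to DMSO and no-cell wells; concentration-response curves classed.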
KB-V1 cytotox – qHTS assay for MDR1-selective chemotherapeutics: Primary screen using the drug-selected MDR subline cells KB-V1; AID 1347076, 2019; 3.4% of 400,000 active; KB-V1 MDR cells viability, CellTiter-Glo, 72 h; Potency, µM (highest dose often 46.1 µM), hits mostly cytotoxic; further: nearly all actives have a fitted effect of over 60% in size
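Cytotoxicity toward P-gp-expressing KB-V1 cells was determined as loss of CellTiter-Glo luminescence after 72 h at 37 degrees C. Compounds were tested in quantitative HTS format across a concentration range, with curves fitted to normalized data.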
MCF10A rereplic – A quantitative high throughput screen for small molecules that induce DNA re-replication in MCF 10a normal breast cells. AID 624296, 2012. 2.9% of 350,000 active. Potency, µM (titrated, usually from 46.1 µM), usual class: activators. MCF 10A DNA re-replication, Hoechst nuclear intensity, 48 h; further: nearly all actives have a fitted effect of over 50% in size
SW480 rereplic – A quantitative high throughput screen for small molecules that induce DNA re-replication in SW480 colon adenocarcinoma cells. SW480 DNA re-replication, Hoechst DNA content imaging, 48 h. Potency, µM (series often up to 46.1 µM), most hits filed as activators. 1.8% of 340,000 active. AID 624297, 2012; further: nearly all actives have a fitted effect of over 55% in size
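Compounds, transferred as 23 nL by pin tool, were incubated with cells for 48 hr; DNA content per nucleus was then quantified by Hoechst staining and fluorescence plate imaging.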
HT1080-NT tox – qHTS for induction of synthetic lethality in tumor cells producing 2HG: qHTS for the HT-1080-NT fibrosarcoma cell line. AID 686970, 2013. HT-1080-NT fibrosarcoma viability, CellTiter-Glo ATP luminescence, 48 h. Potency, µM (highest dose often 46.1 µM), actives largely listed as cytotoxic. 1.6% of 360,000 active;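 further: NT is the 2HG producing partner of a matched IDH1 knockdown line; nearly all actives have a fitted effect of over 55% in size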
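Luminescent CellTiter-Glo readout after 48 hours of compound exposure at 37 degrees C defined viability of HT-1080-NT cells. Activity was normalized to DMSO wells and cell-free media wells; concentration-response curves were fitted and assigned curve classes.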
Large screens that a line does not name were inactive. Shown are actives, neighbours in structure and some others; about 7.9% of the full set was active somewhere. The call rests on the fitted dose curve; in most records, active means well fitted curve in the direction sought with a large enough effect; inconclusive means small, poorly fitted or top-dose-only effect, or another doubt; inactive means no such curve, though single readings can be large; an effect the other way counts as inactive or inconclusive.

Cc1ccc(C(=O)NCCCn2ccnc2)cc1[N+](=O)[O-]	HT1080 IDH1KD tx inconclusive
COc1ccc(S(=O)(=O)N(C)C[C@H]2OCCCC[C@H](C)Oc3ccc(NC(=O)Nc4ccc(F)cc4)cc3C(=O)N([C@H](C)CO)C[C@H]2C)cc1	none (no result: MCF10A rereplic, SW480 rereplic)
CCCN(CCC)CC(O)Cn1c2ccccc2c2ccccc21 (centres undefined)	SW480 rereplic inconclusive
CC(=O)c1cccc(NC(=O)c2ccc3c(c2)CCCC3)c1	KB-V1 cytotox inconclusive
COc1cccc(/C=N/NC(=O)c2cc(-c3ccccn3)nc3ccccc23)c1O	KB-3-1 cytotox inconclusive, HT1080 IDH1KD tx inconclusive, KB-V1 cytotox inconclusive, SW480 rereplic 1.6µM, HT1080-NT tox inconclusive
CC(=O)NC(Nc1nc2c(s1)CCCC2)(C(F)(F)F)C(F)(F)F	SW480 rereplic 4.1µM
CCOC(=O)C(=NC(C)(C)C)NNc1cc(Cl)ccc1Cl	MCF10A rereplic inconclusive
OC(C1=CC(=Cc2ccncc2)c2ccccc21)c1ccncc1 (centres undefined)	KB-V1 cytotox inconclusive, HT1080-NT tox 3.26µM
O=C(C=Cc1ccc2c(c1)OCO2)C=Cc1ccc2c(c1)OCO2	KB-V1 cytotox inconclusive (no result: MCF10A rereplic, SW480 rereplic)
CCOC(=O)CSCc1cn2cc(Cl)ccc2n1	none
Cc1cccc(N(C(=O)c2snc(C(N)=O)c2N)C(C(=O)NCc2ccccc2)c2ccncc2)c1 (centres undefined)	KB-3-1 cytotox 18µM, HT1080 IDH1KD tx inconclusive, MCF10A rereplic inconclusive, SW480 rereplic inconclusive, HT1080-NT tox 18µM
COC(=O)/C(=C\c1cc(OC)c(OC)c(OC)c1)c1nc2ccccc2[nH]1	KB-3-1 cytotox 14.6µM, HT1080 IDH1KD tx inconclusive, KB-V1 cytotox inconclusive, MCF10A rereplic 20.6µM, SW480 rereplic inconclusive, HT1080-NT tox inconclusive
COc1cc(C2CC(c3ccccc3)=NN2c2ccccc2)ccc1OCC(=O)O (centres undefined)	KB-V1 cytotox inconclusive, MCF10A rereplic 4.1µM, SW480 rereplic 16µM
C=CC(=O)Nc1ccc(Nc2nc(NC3CCC(N(C)C)CC3)nc3c2ncn3C(C)C)cc1 (centres undefined)	KB-3-1 cytotox 1µM, HT1080 IDH1KD tx 2.3µM, MCF10A rereplic inconclusive, HT1080-NT tox inconclusive
CCSc1nnc(C)c2ccccc12	KB-V1 cytotox inconclusive
CNc1nnc(-c2ccc(C)cc2)c2ccccc12	KB-V1 cytotox inconclusive, MCF10A rereplic inconclusive, SW480 rereplic inconclusive
C[C@@H]1CN([C@H](C)CO)C(=O)CCCn2cc(nn2)CO[C@H]1CN(C)S(=O)(=O)c1cccc(F)c1	none (no result: MCF10A rereplic, SW480 rereplic)
CCCCN(C)c1c(C)nc2ccc(C(=O)NC3CCN(C)CC3)cn12	HT1080-NT tox inconclusive (no result: MCF10A rereplic, SW480 rereplic)
COc1ccc(-c2csc(-c3ccc(O)cc3)n2)cc1	KB-3-1 cytotox 4.11µM, HT1080 IDH1KD tx 1.64µM, KB-V1 cytotox 2.59µM, MCF10A rereplic 14.6µM, SW480 rereplic 7.31µM, HT1080-NT tox 5.17µM
CSc1nsc(/C=C/Nc2ccc(O)cc2C)c1C#N	MCF10A rereplic inconclusive, SW480 rereplic 23.1µM
Clc1cc(Br)ccc1OCCCNCc1ccccc1	KB-3-1 cytotox inconclusive, HT1080 IDH1KD tx inconclusive, KB-V1 cytotox inconclusive, MCF10A rereplic inconclusive, SW480 rereplic inconclusive, HT1080-NT tox 23µM
COc1ccc(-c2nnc3c4ccccc4c(C)nn23)cc1S(=O)(=O)N1CCN(CCO)CC1	KB-3-1 cytotox inconclusive, HT1080 IDH1KD tx 8.91µM, KB-V1 cytotox inconclusive, HT1080-NT tox inconclusive
CC1CCN(C(=O)CSc2nc3ccccc3s2)CC1	KB-V1 cytotox 14.6µM, MCF10A rereplic inconclusive
COc1ccccc1N1CCN(C(=O)c2oc3ccccc3c2C)CC1	MCF10A rereplic inconclusive, SW480 rereplic 14.6µM
Cc1ccc(C(=O)Nc2ncc3c(Cl)cccc3n2)cc1	KB-3-1 cytotox inconclusive, HT1080 IDH1KD tx 13µM, KB-V1 cytotox 18.4µM, SW480 rereplic inconclusive, HT1080-NT tox 14.6µM
CC(C)(C)NC(=O)c1ccc2c(c1)N(CC(=O)N1CCCCC1)C(=O)C(C)(C)O2	none
Cc1cccc(C)c1-n1nnnc1-c1nc2cc3ccccc3cc2[nH]c1=O	KB-3-1 cytotox 1µM, HT1080 IDH1KD tx 0.37µM, KB-V1 cytotox 6.5µM, HT1080-NT tox 0.65µM (no result: MCF10A rereplic, SW480 rereplic)
CC(C)C(=O)NC(=S)Nc1ccc(S(=O)(=O)N(C)Cc2ccccc2)cc1	KB-3-1 cytotox inconclusive, HT1080 IDH1KD tx 21µM, KB-V1 cytotox inconclusive, MCF10A rereplic inconclusive, SW480 rereplic inconclusive, HT1080-NT tox inconclusive
CCC(C)N(CC(=O)Nc1cccc(C)c1C)C(=O)CCl (centres undefined)	KB-3-1 cytotox inconclusive, HT1080 IDH1KD tx 1µM, KB-V1 cytotox inconclusive, MCF10A rereplic inconclusive, SW480 rereplic inconclusive, HT1080-NT tox 1.6µM
CCC(C)NC(=O)Cc1ccc(NC(=O)N2CCCCc3ccccc32)cc1 (centres undefined)	none (no result: HT1080 IDH1KD tx, MCF10A rereplic, SW480 rereplic, HT1080-NT tox)
COc1ccc(Cl)cc1NC(=O)CSc1nc(Nc2ccccc2)nc(N2CCOCC2)n1	SW480 rereplic inconclusive
O=C(N/N=C/c1ccc([N+](=O)[O-])o1)c1cn2ccc3ccccc3c2n1	MCF10A rereplic inconclusive, SW480 rereplic 21µM
NC(c1csc(NC(=O)c2cccc(OC(F)(F)F)c2)n1)c1ccccc1Cl (centres undefined)	KB-3-1 cytotox inconclusive, HT1080 IDH1KD tx inconclusive, HT1080-NT tox 23.1µM (no result: MCF10A rereplic, SW480 rereplic)
N/C(=N\OC(=O)c1ccc(Cl)c(Cl)c1)c1ccccn1	HT1080 IDH1KD tx inconclusive
Cc1cc(/C=C2\C(=N)N3N=C(CC(=O)N4CCOCC4)SC3=NC2=O)c(C)n1Cc1ccccc1	MCF10A rereplic 18µM
CC(C)N(CC(N)=O)c1ncnc2sc(-c3ccccc3)cc12	KB-V1 cytotox inconclusive
COC(=O)Cn1c(=O)n(CCc2ccccc2)c(=O)c2c3c(sc21)CCCC3	HT1080 IDH1KD tx inconclusive, KB-V1 cytotox 21µM
Cc1ccc(N(CC(O)Cn2nc(C)cc2C)S(=O)(=O)c2ccc3ccccc3c2)cc1 (centres undefined)	KB-V1 cytotox 5.8µM
COc1ccc(OC)c(Nc2nc(N)nc(CSc3nnc(N)s3)n2)c1	none
c1ccc(-c2cc(NCCN3CCCCC3)c3ccccc3n2)cc1	KB-3-1 cytotox inconclusive, HT1080 IDH1KD tx 21µM, KB-V1 cytotox inconclusive, SW480 rereplic inconclusive, HT1080-NT tox 21µM
CCc1nc2n[nH]c(N)c2c2c1CCCC2	none
